# The supplement of paper PMC4466140
# Legend:
# Experiment in all cases: SPOT peptide array binding signal intensity (averaged, normalized) (arbitrary units (background-subtracted, floor 0; scale differs between SH3 domains)); higher = stronger binding of the SH3 domain to the peptide
# AgAbp1 = target: AgAbp1
# How it was run: (§1)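 To measure binding, SH3 domains from four yeast species were fused to GST, expressed in E. coli BL21(DE3) and purified on glutathione Sepharose. Each domain was incubated at 10 μg/ml overnight at 4°C on cellulose membranes with synthetic 15-mer peptides whose cysteines were replaced by serines. Anti-GST antibody, an HRP anti-mouse secondary and luminol were used for detection, and images were quantified with Genespotter. Reported binding signal is normalized, background-subtracted spot intensity averaged over replicates, in arbitrary units that differ between domains.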
# AgBbc1 = target: AgBbc1
# How it was run: as §1
# AgBem1-D1 = target: AgBem1-D1
# How it was run: as §1
# AgBzz1-D1 = target: AgBzz1-D1
# How it was run: as §1
# AgBzz1-D2 = target: AgBzz1-D2
# How it was run: as §1
# AgCyk3 = target: AgCyk3
# How it was run: as §1
# AgFus1 = target: AgFus1
# How it was run: as §1
# AgHof1 = target: AgHof1
# How it was run: as §1
# AgHse1 = target: AgHse1
# How it was run: as §1
# AgLsb1 = target: AgLsb1
# How it was run: as §1
# AgLsb4 = target: AgLsb4
# How it was run: as §1
# AgMyo5 = target: AgMyo5
# How it was run: as §1
# AgNbp2 = target: AgNbp2
# How it was run: as §1
# AgRvs167 = target: AgRvs167
# How it was run: as §1
# AgSho1 = target: AgSho1
# How it was run: as §1
# AgSla1-D1-D2 = target: AgSla1-D1-D2
# How it was run: as §1
# AgSla1-D3 = target: AgSla1-D3
# How it was run: as §1
# CaAbp1-D1 = target: CaAbp1-D1
# How it was run: as §1
# CaAbp1-D2 = target: CaAbp1-D2
# How it was run: as §1
# CaBbc1 = target: CaBbc1
# How it was run: as §1
# CaBem1-D1 = target: CaBem1-D1
# How it was run: as §1
# CaBzz1-D1 = target: CaBzz1-D1
# How it was run: as §1
# CaBzz1-D2 = target: CaBzz1-D2
# How it was run: as §1
# CaCyk3 = target: CaCyk3
# How it was run: as §1
# CaFus1 = target: CaFus1
# How it was run: as §1
# CaHof1 = target: CaHof1
# How it was run: as §1
# CaHse1 = target: CaHse1
# How it was run: as §1
# CaLsb1 = target: CaLsb1
# How it was run: as §1
# CaLsb4 = target: CaLsb4
# How it was run: as §1
# CaMyo5 = target: CaMyo5
# How it was run: as §1
# CaNbp2 = target: CaNbp2
# How it was run: as §1
# CaRvs167 = target: CaRvs167
# How it was run: as §1
# CaRvs167-3 = target: CaRvs167-3
# How it was run: as §1
# CaSho1 = target: CaSho1
# How it was run: as §1
# CaSla1-D1-D2 = target: CaSla1-D1-D2
# How it was run: as §1
# CaSla1-D3 = target: CaSla1-D3
# How it was run: as §1
# ScAbp1 = target: ScAbp1
# How it was run: as §1
binder,measurement,setting,value
LPPPPPPPPPPPLPQ,SPOT peptide array binding signal intensity,AgAbp1,11
same,SPOT peptide array binding signal intensity,AgBbc1,1.25
same,SPOT peptide array binding signal intensity,AgBem1-D1,≤ 0
same,SPOT peptide array binding signal intensity,AgBzz1-D1,42.5
same,SPOT peptide array binding signal intensity,AgBzz1-D2,1
same,SPOT peptide array binding signal intensity,AgCyk3,1
same,SPOT peptide array binding signal intensity,AgFus1,3
same,SPOT peptide array binding signal intensity,AgHof1,128
same,SPOT peptide array binding signal intensity,AgHse1,21
same,SPOT peptide array binding signal intensity,AgLsb1,1.5
same,SPOT peptide array binding signal intensity,AgLsb4,≤ 0
same,SPOT peptide array binding signal intensity,AgMyo5,640
same,SPOT peptide array binding signal intensity,AgNbp2,28.5
same,SPOT peptide array binding signal intensity,AgRvs167,≤ 0
same,SPOT peptide array binding signal intensity,AgSho1,≤ 0
same,SPOT peptide array binding signal intensity,AgSla1-D1-D2,4.5
same,SPOT peptide array binding signal intensity,AgSla1-D3,≤ 0
same,SPOT peptide array binding signal intensity,CaAbp1-D1,9
same,SPOT peptide array binding signal intensity,CaAbp1-D2,≤ 0
same,SPOT peptide array binding signal intensity,CaBbc1,≤ 0
same,SPOT peptide array binding signal intensity,CaBem1-D1,3
same,SPOT peptide array binding signal intensity,CaBzz1-D1,1990
same,SPOT peptide array binding signal intensity,CaBzz1-D2,495
same,SPOT peptide array binding signal intensity,CaCyk3,≤ 0
same,SPOT peptide array binding signal intensity,CaFus1,≤ 0
same,SPOT peptide array binding signal intensity,CaHof1,≤ 0
same,SPOT peptide array binding signal intensity,CaHse1,5.75
same,SPOT peptide array binding signal intensity,CaLsb1,≤ 0
same,SPOT peptide array binding signal intensity,CaLsb4,≤ 0
same,SPOT peptide array binding signal intensity,CaMyo5,182
same,SPOT peptide array binding signal intensity,CaNbp2,10
same,SPOT peptide array binding signal intensity,CaRvs167,≤ 0
same,SPOT peptide array binding signal intensity,CaRvs167-3,0.5
same,SPOT peptide array binding signal intensity,CaSho1,4.5
same,SPOT peptide array binding signal intensity,CaSla1-D1-D2,5.5
same,SPOT peptide array binding signal intensity,CaSla1-D3,0.5
same,SPOT peptide array binding signal intensity,ScAbp1,2.5
